# Compounds with a hit are over-represented: about 2.2% of the library has one in this group of screens.
# APP 5UTR inh – inhibitors of APP translation via 5'UTR reporter, primary screen, APP 5'UTR luciferase, SH-SY5Y cells; SH-SY5Y APP 5'UTR-luciferase reporter, luminescence; inhibition, % at 2 µM; 190,000 compounds, 0.82% hits; AID 1285, 2008;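 active means inhibition above a set limit, derived from the sample mean plus 3 SD, cut at about 45% in these data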
# BaF3 parental – parental Ba/F3 cell viability inhibition, counter-screen for JAK2V617F inhibitor project, murine pro-B, CellTiter-Glo luminescence; CellTiter-Glo ATP luminescence; inhibition, % at 5.6 µM; 220,000 compounds, 1.1% hits; AID 1486, 2009;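 active means inhibition above a per-campaign cutoff, the mean inhibition of all tested compounds plus 3 SD, cut at about 27% in these data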
# aSyn UTR inh – MLPCN primary screen, SNCA 5' untranslated region. alpha-synuclein 5'UTR reporter, inhibitor activity. inhibition, % (tested at 7.5 µM). 300,000 compounds, 0.82% hits. AID 1813, 2009; in the data active means inhibition above about 60%;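 further: H4 neuroglioblastoma cells stably carrying SNCA 5'UTR luciferase fusion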
# IEC-6 tox – cytotoxicity in IEC-6 intestinal epithelial cells, primary screen, cytotoxicity control for KLF5 inhibitor project, cell-based, luminescence. IEC-6 cytotoxicity, luminescence viability. inhibition, % at 5 µM. 290,000 compounds, 0.78% hits. AID 1825, 2009; in the data active means inhibition above about 22%
# Ba/F3 V617F tox – reduced viability of JAK2V617F-dependent Ba/F3 cells, primary screen, JAK2V617F inhibitor project, cell-based, Ba/F3 EpoR-JAK2V617F, luminescence; AID 1446, 2008; ATP luminescence; 220,000 compounds, 1.1% hits; inhibition, % at 5.6 µM;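 active means inhibition above the campaign mean plus 3 SD over all tested compounds, cut at about 24% in these data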;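 further: cytokine-independent growth of Ba/F3 cells driven by EpoR plus mutant JAK2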
# KLF5 inhibitor – KLF5 expression inhibitors, primary screen, DLD-1 cells, luminescence; DLD-1 KLF5 promoter-luciferase reporter; inhibition, % at 5 µM; 290,000 compounds, 0.23% hits; AID 1700, 2009;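 active means inhibition above a per-plate limit of that plate's mean compound inhibition plus 3 SD, cut at about 60% in these data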;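 further: higher means less KLF5 promoter-driven luciferase light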
# A number is an active result; i = inactive; nt = no result shown.
SMILES,APP 5UTR inh,BaF3 parental,aSyn UTR inh,IEC-6 tox,Ba/F3 V617F tox,KLF5 inhibitor
COc1ccc(OC(=O)C(C)N2C(=O)c3ccccc3C2=O)cc1 (stereo unspecified),nt,nt,i,i,nt,i
N#CC1=C(N)Oc2c(ccc3ccccc23)C1c1cccs1 (stereo unspecified),i,i,110.2,i,i,i
CC(C)c1nc2sc3c(NCc4ccco4)ncnc3c2c2c1COC(C)(C)C2,i,i,71,i,i,i
COc1ccccc1/C=C/C(=O)OCC(=O)Nc1cc(C(F)(F)F)ccc1N1CCOCC1,61,i,i,i,i,i
O=[N+]([O-])c1ccc2[nH]nc(-c3ccccc3)c2c1,i,i,i,i,i,i
Cc1cc(OCC(=O)Nc2cc(C(C)(C)C)on2)ccc1[N+](=O)[O-],nt,nt,i,i,nt,i
O=C1C=C(N2CCCCC2)c2ccccc2C1=O,nt,nt,122.4,nt,nt,nt
CN(C)c1cc[n+](CC(=O)N2CCCc3ccccc32)cc1,i,62.5,i,i,51.6,i
CCCC(=O)OCCNc1cc(Sc2nc3ccccc3[nH]2)c2nonc2c1[N+](=O)[O-],74,i,i,i,i,i
CCCCn1c(NC(C)=O)c(C#N)c2nc3ccccc3nc21,51.7,i,i,i,i,i
CCOc1cc(N2CCOCC2)c(OCC)cc1NC(=O)c1c(-c2ccccc2Cl)noc1C,i,i,i,i,i,i
O=C(Nc1c2c(nn1-c1ccccc1)CS(=O)C2)c1ccco1 (stereo unspecified),nt,nt,i,i,nt,i
Cc1ccc(CN(C(=O)c2csnn2)C(C(=O)NC2CCCC2)c2ccccn2)cc1 (stereo unspecified),nt,nt,i,i,nt,i
O=C1c2ccc3c4c(ccc(c24)C(=O)N1c1cccc(O)c1)C(=O)N(c1cccc(O)c1)C3=O,nt,i,68.1,i,i,i
CCC(=O)N/C(N)=N/c1nc(C)c2cc(OC)ccc2n1,i,27,i,i,i,i
COc1ccc(Cn2c(-c3ccc(OC)cc3)nc3ccccc32)cc1,i,i,i,i,i,i
COc1ccc(NC(=O)C2CC(c3ccccc3Cl)=NO2)cc1 (stereo unspecified),nt,nt,i,i,nt,i
O=C(/C=C/c1ccccc1)NNC(=O)c1cccs1,i,41,i,i,24,i
O=C(Oc1nsnc1N1CCOCC1)N1CCOCC1,i,i,i,i,i,i
COc1cccc(C2CC(c3cccs3)=NN2C(=O)CSc2nc3c(cnn3-c3ccc(F)cc3)c(=O)[nH]2)c1OC (stereo unspecified),55,i,i,i,i,i
COc1ccc(-n2c(C)cc(C(=O)CCl)c2C)cc1,i,i,65,i,i,i
NNC(=O)C1CCCN1S(=O)(=O)c1ccc(Cl)cc1 (stereo unspecified),i,58,i,i,i,i
COc1cccc(C(=O)Oc2c(CN3CCOCC3)cc(Cl)c3cccnc23)c1,i,i,88.7,i,i,i
O=C(NCCCN1CCOCC1)C(=O)N/N=C/c1c2ccccc2cc2ccccc12,i,i,67,i,i,i
CCC(=O)Nc1nonc1-c1nc2ccccc2n1Cc1cccc2ccccc12,89,i,67,i,i,i
SMILES,APP 5UTR inh,BaF3 parental,aSyn UTR inh,IEC-6 tox,Ba/F3 V617F tox,KLF5 inhibitor
CCOc1cc(C(=O)NCCCNC(=O)c2cc(OCC)c(OCC)c(OCC)c2)cc(OCC)c1OCC,nt,nt,i,nt,nt,nt
Cc1c(Cc2ccccc2)sc(/N=C/c2ccc3ccccc3c2)c1C(N)=O,53,i,nt,i,i,i
Cc1ccc(S(=O)(=O)N2C(=O)CCC2C(=O)O/N=C(\N)c2ccccc2)cc1 (stereo unspecified),nt,nt,i,i,nt,i
Cc1ccccc1OCC(=O)NNC(=O)Nc1ccccc1,i,i,i,i,i,i
O=C(NC(=S)NN1CCCCC1c1cccnc1)c1ccc(Cl)cc1Cl (stereo unspecified),nt,i,i,i,i,i
CC(NC(=O)CNC(=O)c1sc2ccccc2c1Cl)c1ccc(S(N)(=O)=O)cc1 (stereo unspecified),nt,nt,i,nt,nt,nt
CCCCCCCCCCCCCCCC[n+]1cccc(C(=O)N(CC)CC)c1,i,62,i,i,59,i
COc1ccc(S(=O)(=O)NCCc2c[nH]c3ccc(C)cc23)cc1,nt,nt,i,i,nt,i
CN1CCN(CCCC(=O)c2ccc(F)cc2)CC1,i,92.2,i,i,i,i
Clc1ccc(OCc2noc(-c3ccsc3)n2)c(Cl)c1,nt,i,i,i,i,i
O=C(NNC(=O)c1nn(-c2ccc(F)cc2)ccc1=O)c1ccccc1Cl,nt,i,i,i,i,i
NC(N)=NC(N)=Nc1ccc(SC(F)(F)F)cc1,i,67.1,i,34.6,75.1,i
CCOC(=O)c1c(C)[nH]c(C(=O)N2CCN(c3ccc(OC)cc3)CC2)c1C,i,i,i,i,i,i
